This is an account of results in PubChem BioAssay AID652054 (National Center for Advancing Translational Sciences (NCATS), 2013).

Among all 360,000 compounds or so, about 9,100 (2.5%) were called active. Inconclusive results (about 4%) are left out. Cut-off read from the data, not from the text of the source: active = max response below about -50%; inconclusive = no clear call, values can overlap the other calls; inactive = above that. Shown is part of a subset that was picked to be rich in actives.
% is set by controls: 0 for no effect and ±100 for the full control effect.

Sequence of D(3) dopamine receptor (Homo sapiens) (P35462 whole entry, looked up): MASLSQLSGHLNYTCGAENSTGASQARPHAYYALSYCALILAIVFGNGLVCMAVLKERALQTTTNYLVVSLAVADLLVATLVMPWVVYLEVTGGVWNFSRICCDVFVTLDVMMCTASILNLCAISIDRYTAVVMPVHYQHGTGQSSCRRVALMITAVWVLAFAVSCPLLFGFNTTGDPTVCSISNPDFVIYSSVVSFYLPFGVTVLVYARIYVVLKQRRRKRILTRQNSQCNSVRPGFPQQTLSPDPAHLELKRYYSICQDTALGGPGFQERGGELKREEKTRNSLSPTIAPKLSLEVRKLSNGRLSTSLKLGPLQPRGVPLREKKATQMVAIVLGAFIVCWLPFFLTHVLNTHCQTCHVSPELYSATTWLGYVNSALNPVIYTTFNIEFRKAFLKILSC

For the assay, the target named is D(3) dopamine receptor (Homo sapiens) (UniProt P35462). Put plainly: qHTS of D3 Dopamine Receptor Antagonist: qHTS. The following applies: D3R cells, DiscoveRx beta-arrestin luminescence, antagonist mode; stronger effect = lower value. The source says:
D3 DARs represent a very important target for the treatment of several neuropsychiatric disorders. Indeed, one of the most promising therapeutic applications for the D3 DAR is in the area of addiction and related disorders. […] These findings have been observed with a number of addictive substances including cocaine, amphetamine, nicotine, and alcohol. […] Antagonism of the D3 DAR may also be therapeutic in the treatment of schizophrenia or psychosis. […] Since the D3 DAR is expressed in areas of the CNS associated with the control of mood and emotion, it has been hypothesized that selective antagonism of the D3 DAR may be effective in treating psychosis without inducing the motor side effects typically seen with D2 DAR antagonists.
This part of the project aims to discover novel antagonist.
NIH Chemical Genomics Center [NCGC]
NIH Molecular Libraries Probe Centers Network [MLPCN]
Assay Submitter (PI): David Sibley, NINDS
Freshly passaged cells are plated in 1536 well white, solid bottom plates at a density of 1500 cells/well in 3microl of complete media. After an overnight incubation at 37 degrees C in 5% CO2, cells are loaded with 23nl of test compound from the compound library (as well as dopamine controls) using a 1536 pintool and incubated at 37 degrees C for 90 minutes. Two microliters of DiscoveRx reagent is then added to all cells, and they are incubated for an additional 30 - 60 minutes at room temperature. Following incubation, luminescence is measured on a ViewLux CCD-based luminometer reader using a 20 sec exposure time.
Background: Quantitative high-throughput screening tests each substance at several concentrations.
In the case of `COc1cccc(OCC(=O)NNC(=O)c2cnccn2)c1`, the max response, negative = inhibition was -0.611% (inactive).
In the case of `O=C(CNC(=O)c1ccccc1)Oc1ccc([N+](=O)[O-])cc1` it was -54.6% (active); in that of `COc1ccc(OCC(=O)N2CCN(C(=O)c3cccs3)CC2)cc1`, 5.1% (inactive); in that of `CCC1CCC/C1=N\NC(=O)c1ccc(Cl)cc1` (stereo unspecified), -14% (inactive).
Then `O=C(c1cc(S(=O)(=O)N2CCOCC2)ccc1Cl)N1CCOCC1`, with -16% (inactive).
As for `COc1ccc(S(=O)(=O)NC(=O)C2(C)CCN2C(=O)COc2ccc(Cl)cc2)cc1` (stereo unspecified), the max response, negative = inhibition is -5.73% (inactive).
Then `Cc1cc(C)c(OCCN2CC(C)OC(C)C2)c(Br)c1` (stereo unspecified), with -21.2% (inactive); and `Cc1ccc(N(C(=O)Cc2cccs2)C2C=CS(=O)(=O)C2)cc1Cl` (stereo unspecified), with 9.44% (inactive).
In the case of `COc1cc(OC)c2ccc(=O)oc2c1C(CCN1CCN(c2ccccc2)CC1)c1ccc2c(c1)OCO2` (stereo unspecified) it was -81.3% (active); in that of `CCOc1cc(CNn2c(C)nnc2SCC(=O)NC(C)(C)C)ccc1OCC(=O)NC(C)(C)C`, 4.21% (inactive).
Consider `CCCN(CCC)CCNC(=O)c1cc2c(C)nc3ccccc3c2o1`, for which the max response, negative = inhibition is -52.4% (active).
In the case of `OCCC1CN(Cc2cnc(-c3ccccc3)s2)CCN1CCc1ccccc1` (stereo unspecified) it was -27.8% (inactive); in that of `CNCC(O)CN1CCN(c2ccccc2OC)CC1` (stereo unspecified), 4.65% (inactive).
In the case of `O=C(NCC(F)(F)F)c1ccc(S(=O)(=O)NCCc2ccc3c(c2)OCCO3)cc1` it was 18.6% (inactive); in that of `O=C(C[C@H]1CC[C@@H](NC(=O)c2ccncc2)[C@@H](CO)O1)NCC1CC1`, 12.2% (inactive); in that of `Cc1ccc2cc(/C=N/Nc3ccc(C(=O)O)cc3)c(Cl)nc2c1`, 13.3% (inactive).
Then `CC1(C)CCSC(/C=C/c2ccccc2)=N1`, with -74.9% (active).
Turning to `CC(=O)N1Cc2cc(C(=O)NCc3cccc(F)c3)nc(-c3cccc(C4=CCCC4)c3)c2[C@H]1CCO`, the max response, negative = inhibition was 4.11% (inactive).
In the case of `CC(=O)Nc1cc(-c2cccc(CO)c2)cn2c(-c3cccc(C(F)(F)F)c3)cnc12` it was -52.6% (active); in that of `CN(Cc1ccc(C(F)(F)F)cc1)C(=O)[C@H]1O[C@@H](n2cnc3c(N)ncnc32)[C@H](O)[C@@H]1O`, 14.2% (inactive).
Then `COc1cc(CN2CC(C)CC(C)C2)cc([N+](=O)[O-])c1O` (stereo unspecified), with 17.6% (inactive).
In the case of `COc1ccc(NC(=O)Nc2cccc3cccnc23)cc1`, the max response, negative = inhibition is -66.6% (active).
Turning to `COc1ccc(NC(=O)C/C(C)=N/NC(=O)c2cnccn2)cc1Cl`, the max response, negative = inhibition is 3.87% (inactive).
Consider `CO[C@@H]1CN(C)C(=O)c2cc(NC(=O)Nc3cc(F)ccc3F)ccc2OC[C@H](C)N(C(=O)c2ccccn2)C[C@@H]1C`, for which the max response, negative = inhibition is -21.4% (inactive).
In the case of `Cc1ccc(-c2nnc(SCC(=O)N/N=C/c3cccs3)n2-c2ccc(C)cc2)cc1`, the max response, negative = inhibition is 11.6% (inactive).
With `CC1(C(=O)NCc2ccc(F)c(F)c2)Cc2c(-c3ccc4c(c3)OCO4)ccnc2O1` (stereo unspecified), the max response, negative = inhibition is 19.2% (inactive).
Then `CN(CC(=O)Nc1ccc(Cl)cc1)CC(=O)Nc1cccc2ccccc12`, with -3.81% (inactive); and `CCC(C(=O)NC1CCCC1)N(C(=O)Cn1nnc(-c2ccc(C)o2)n1)c1ccc(OC)c(OC)c1` (stereo unspecified), with 8.45% (inactive); and `Cc1nc(C(F)(F)F)ccc1C(=O)N1CCC1(C)C(=O)NS(=O)(=O)c1ccccc1` (stereo unspecified), with 25.3% (inactive).
Regarding `CN1CCN(/N=C2/C(=O)Nc3ccc([N+](=O)[O-])cc32)CC1`, the max response, negative = inhibition is -3.16% (inactive).
In the case of `Cc1cc(OCC(=O)Nc2nccs2)c2c(C)c(C)c(=O)oc2c1` it was 52.2% (inactive).
In the case of `Cc1cccc(N2C(=O)CC(SC(N)=Nc3ccccc3)C2=O)c1` (stereo unspecified) it was -1.29% (inactive); in that of `S=c1c2[nH]cnc2ncn1CCSc1ncnc2nc[nH]c12`, -78.7% (active); in that of `CCOc1c2ccc(C(=O)NCc3ccc4c(c3)OCO4)cc2nn1C`, 21.7% (inactive).
In the case of `COC(=O)c1ccc(CN2C(=O)C(Cc3ccccc3)ON=C2c2ncccc2C)o1` (stereo unspecified), the max response, negative = inhibition was 14.2% (inactive).
Then `Cc1cccc(NC(=O)CCN2CC(C)CC(C)C2)c1` (stereo unspecified), with -1.96% (inactive); and `Cc1cc(OC(C)C(=O)NC2CC(C)(C)NC(C)(C)C2)c2c(C)cc(=O)oc2c1` (stereo unspecified), with 7.98% (inactive).
Then `CN1C(=O)/C(=N/OC(=O)c2ccccc2Br)c2ccccc21`, with 0.409% (inactive); and `Cc1ccc(OCCNC(=O)CN2C(=O)NC3(CCCC3)C2=O)cc1`, with -22.9% (inactive); and `COCCCNCCOCCOc1ccc(Cl)cc1Br`, with -97.1% (active).
Then `Cc1ccc(C(O)c2ncc(-c3ccccc3F)[nH]2)cc1F` (stereo unspecified), with -0.345% (inactive).
In the case of `CC(C)Oc1ccc(CN2CCC2(C)C(=O)NCc2ccc(C(F)(F)F)cc2)cc1` (stereo unspecified), the max response, negative = inhibition is 30.5% (inactive).
Regarding `Cc1ccc(C(=O)C[n+]2cc(-c3ccccc3)n3c2CCCCC3)cc1`, the max response, negative = inhibition was -4.64% (inactive).
Then `CCOC(=O)NCc1ccc2c(c1)OCO2`, with -52.8% (active).
For the molecule `Cc1ccc(N=Cc2c(O)n(-c3nccs3)c(=O)c3ccccc23)c(C)c1`, the max response, negative = inhibition was 7.33% (inactive).
Then `CNc1cncc(-c2cccc(C(=O)N3CCOCC3)c2)n1`, with 13.3% (inactive); and `OC(COCC1COc2ccccc2O1)CN1CCN(c2ccc(F)cc2)CC1` (stereo unspecified), with -58.5% (active); and `S=C(NN=Cc1ccccn1)Nc1ccccn1`, with -27% (inactive).
With `OC[C@@H]1CN(Cc2ccc(-c3ccccc3)cc2)C[C@H](n2cnc3c(NC4CCCC4)ncnc32)O1`, the max response, negative = inhibition was 36% (inactive).
For `O=C(NCCCN1CCOCC1)c1cc(-c2ccc(Cl)cc2)on1`, the max response, negative = inhibition is 4.36% (inactive).
In the case of `COCCCNCC(=O)Nc1sc(C)c(C)c1C(=O)OC` it was -52.8% (active); in that of `COc1ccc([C@H]2CC(=O)C[C@@H](CCn3cc(CC4CCCC4)nn3)O2)cc1`, 5.27% (inactive); in that of `O=C(NCc1cccnc1)c1ccc2nc([C@@H]3O[C@H](CO)[C@H](O)[C@H](O)[C@H]3O)[nH]c2c1`, 40.4% (inactive).
Then `COc1ccc(C(c2nnnn2C2CCCCC2)N2CCN(c3ccccc3F)CC2)cc1` (stereo unspecified), with -13.2% (inactive); and `Cc1ccc2c(c1)C1CN(C)CCC1N2C(=S)Nc1ccc(OC(F)F)cc1` (stereo unspecified), with -6.37% (inactive).
As for `Cn1c(C(=O)NCCCN2CCCCC2)cc2sccc21`, the max response, negative = inhibition was -17.4% (inactive).
